Measured values published in PubChem BioAssay (NCATS).
Unmarked numbers belong to inactive results. No rule for the calls is given here.

System: HIV-1 nucleocapsid protein NCp7 (binding to TG oligonucleotide)
Assay: HIV Nucleocapsid (AID 346);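 also: potency is for inhibitors that block NC binding and lower polarization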
Conditions: HIV-1 NC / fluorescein-TGTGTGTG probe, fluorescence polarization
Summary of the method: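 HIV-1 NC (100 nM) binding to fluorescein-labelled ssDNA TG4xF (10 nM) in Hepes pH 7.5, 250mM NaCl, 1uM ZnCl2, TCEP and 2-mercaptoethanol; compounds pin-transferred, 1 hr room temperature, fluorescence polarization read on CCD imager.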
Potency is read from the fitted curve at half-maximal effect.

Compound	Potency [µM]
CCNc1ncc2ncc(=O)n(Cc3cccs3)c2n1	> 20
Clc1ccccc1-c1nccc(-n2ccnc2)n1	> 20
CN1CCN(c2ncnc3ccc(-c4ccoc4)cc23)CC1	> 20
O=c1cnc2cnc(N3CCOCC3)nc2n1Cc1cccs1	> 20
COc1ccccc1-c1ccc2ncnc(N3CCNCC3)c2c1	> 20
O=c1c(-c2ccccc2)nc2cnc(Oc3cccc(Cl)c3)nc2n1C1CC1	> 20
CN1CCN(c2ncnc3ccc(-c4ccc(C(=O)N(C)C)cc4)cc23)CC1	> 20
COCC(=O)N1CCC2(CCCN(c3ccncc3)C2)CC1	> 20
Cc1ccccc1-c1nc(NCCN2CCOCC2)c2ccccc2n1	> 20
COc1ccc(-n2c(=O)c(C)nc3cnc(Nc4ccccc4)nc32)cc1	> 20
COc1ccc(NC(=O)N2CC3(CCN(C(=O)c4c(C)noc4C)CC3)C2)cc1	> 20
COc1ccc(-c2nc3cnc(N(C)C)nc3n(CCC#N)c2=O)cc1	> 20
COc1ccc(-n2c(=O)c(-c3cn(C)c4ccccc34)nc3cnc(OC)nc32)cc1	> 20
Cc1noc(C)c1C(=O)N1CCC2(CCCN(C(=O)Nc3cccc(C#N)c3)C2)CC1	> 20
O=C(c1cc(C(F)(F)F)cc(C(F)(F)F)c1)N1CCC2(CC1)CN(c1ccncc1)C2	> 20
O=c1c(-c2ccc(Cl)cc2)nc2cnc(N3CCNCC3)nc2n1CCc1ccccc1	> 20
CC(=O)N1CCC2(CC1)CCN(C(c1ccccc1)c1ccccc1)CC2	> 20
COC(=O)N1CCC[C@@]2(CCN(Cc3cc(C(F)(F)F)cc(C(F)(F)F)c3)C2)C1	> 20
CC(=O)NCCNc1nc(-c2ccccc2C)nc2ccccc12	> 20
COc1cccc(-c2ccc3ncnc(NCCc4c[nH]c5ccc(OC)cc45)c3c2)c1	> 20

Compound	Potency [µM]
COc1cccc(Cn2c(=O)c(-c3cc(F)cc(F)c3)nc3cnc(N4CCN(C)CC4)nc32)c1	> 20
COCCn1c(=O)c(-c2ccc(F)cc2)nc2cnc(Oc3ccccc3)nc21	> 20
COc1ccccc1-c1cncnc1-n1ccnc1	> 20
O=C(c1cnccn1)N1CCC[C@@]2(CCN(c3ccncc3)C2)C1	> 20
COc1ccc2[nH]cc(CCNc3ncnc4ccc(-c5cccnc5)cc34)c2c1	> 20
COc1ccc2[nH]cc(CCNc3ncnc4ccc(-c5ccccc5CN(C)C)cc34)c2c1	> 20
Fc1ccc(Nc2nc(-c3ccoc3)nc3ccccc23)cc1	> 20
O=c1c(CCc2ccccc2)nc2cnc(N3CCOCC3)nc2n1Cc1cccs1	> 20
Cc1nc2cnc(Nc3ccccc3)nc2n(C)c1=O	> 4
COc1ccccc1CNc1nc(-c2ccc3c(c2)OCO3)nc2ccccc12	> 20
COc1ccc(C(=O)N2CCC3(CC2)CCN(c2ccccn2)CC3)cc1	> 20
Cc1ccccc1-c1ccc2ncnc(N3CCN(C)CC3)c2c1	> 20
COc1ccccc1CNc1ncnc2ccc(-c3ccoc3)cc12	> 20
O=C(c1cccc(F)c1)N1CCC2(CCCN(c3ccncc3)C2)CC1	> 20
COC(=O)N1CCC2(CC1)CN(C(c1ccccc1)c1ccccc1)C2	> 20
COc1ccccc1CNc1nc(-c2cccnc2)nc2ccccc12	> 20
O=C(Nc1cccc(F)c1)N1CCC2(CC1)CCN(C(=O)c1ccncc1)CC2	> 20
COc1cccc(-c2ccc3ncnc(NCCN4CCOCC4)c3c2)c1	> 20
O=C(c1cnccn1)N1CCC2(CCN(Cc3nccs3)CC2)CC1	> 20
c1csc(CNc2ncncc2-c2ccoc2)c1	> 20

Compound	Potency [µM]
Cc1cnc(CNc2ncncc2-c2ccccc2C#N)cn1	> 20
Cc1cccc(CNc2ncnc3ccc(-c4cccc(NS(C)(=O)=O)c4)cc23)c1	> 20
CCNc1ncc2nc(CCc3ccccc3)c(=O)n(CCOC)c2n1	> 20
COCCn1c(=O)c(-c2cccs2)nc2cnc(N3CCN(C)CC3)nc21	> 20
COc1ccc(C(=O)N2CCC3(CCCN(c4ccccc4)C3)CC2)cc1	> 20
O=C(c1cnccn1)N1CCC2(CC1)CN(Cc1cc(C(F)(F)F)cc(C(F)(F)F)c1)C2	> 20
COCCn1c(=O)c(-c2ccc(F)cc2)nc2cnc(OC)nc21	> 20
Cn1c(=O)c(-c2ccccc2)nc2cnc(Nc3ccccc3)nc21	> 4
COc1ccccc1-c1nccc(NCc2cccs2)n1	> 20
CN(C)Cc1ccccc1-c1ccc2ncnc(NCc3ccccc3)c2c1	> 20
Cc1noc(C)c1C(=O)N1CCC2(CCCN(C(c3ccccc3)c3ccccc3)C2)CC1	> 20
COc1ccc(NC(=O)N2CCC3(CC2)CCN(S(=O)(=O)c2ccccc2)CC3)cc1	> 20
COC(=O)N1CCC[C@@]2(CCN(C(=O)Nc3ccccc3)C2)C1	> 20
COc1ccc(NC(=O)N2CC[C@@]3(CCCN(C(=O)c4csnn4)C3)C2)cc1	> 20
NCCn1c(=O)c(CCc2ccccc2)nc2cncnc21	> 20
COc1ccc(NC(=O)N2CCCC3(CCN(C(=O)c4cc(C(F)(F)F)cc(C(F)(F)F)c4)CC3)C2)cc1	> 20
c1csc(CNc2nc(-c3ccoc3)nc3ccccc23)c1	> 20
O=c1c(-c2cccs2)nc2cncnc2n1Cc1ccccc1	> 20
Cc1noc(C)c1-c1nc(N(C)C)c2ccccc2n1	> 20
CN(C)C(=O)c1ccc(-c2cc(-n3ccnc3)ncn2)cc1	> 20
